The source made the active and inactive calls. Rule for the calls: active = hit-call score of the fitted dose curve at least 0.9, where 1 is the maximum; inactive = score below 0.9.
Key:
Conditions in all cases: mRNA level, 48 h; actives raise or lower the signal
[1] = read-out: Glutathione S-Transferase (GSTA2), GSTA2 (gene 2939); experiment: LTEA_HepaRG_GSTA2: Life Technologies and Expression Analysis (LTEA) Assay for Glutathione S-Transferase (GSTA2) using HepaRG (AID 2283497)
Procedure, shortened: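 Human HepaRG cells, plated 48 h, then exposed in serum-free induction medium for 48 h to eight half-log concentrations up to 100 uM in 0.5% DMSO, duplicate. GSTA2 mRNA by qRT-PCR, normalized to ACTB/GAPDH/POLR2A; bidirectional fit versus DMSO.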

[2] = read-out: Glutamate-cysteine ligase catalytic (GCLC), GCLC (gene 2729); experiment: LTEA_HepaRG_GCLC: Life Technologies and Expression Analysis (LTEA) Assay for Glutamate-cysteine ligase catalytic (GCLC) using HepaRG (AID 2283498)
Procedure, shortened: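 Differentiated human HepaRG cells, plated 48 h then switched to serum-free induction medium, were exposed in duplicate for 48 h to 8 half-log concentrations topping at 100 uM in 0.5% DMSO. GCLC mRNA was quantified by qRT-PCR against ACTB, GAPDH and POLR2A.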

[3] = read-out: growth arrest and DNA damage 45 (GADD45G), GADD45G (gene 10912); experiment: LTEA_HepaRG_GADD45G: Life Technologies and Expression Analysis (LTEA) Assay for growth arrest and DNA damage 45 (GADD45G) using HepaRG (AID 2283499)
Procedure, shortened: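 Concentration-response in HepaRG: 48 h dosing, 0.5% DMSO, highest level 100 uM. GADD45G expression by qRT-PCR, normalised to endogenous controls; bidirectional fit to DMSO.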

[4] = read-out: Glutamate-cysteine ligase regulatory (GCLM), GCLM (gene 2730); experiment: LTEA_HepaRG_GCLM: Life Technologies and Expression Analysis (LTEA) Assay for Glutamate-cysteine ligase regulatory (GCLM) using HepaRG (AID 2283500)
Procedure, shortened: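 Human liver HepaRG cultures receive test chemicals for 48 hours at up to 100 uM in 0.5% DMSO. GCLM expression is measured by qRT-PCR and analysed for increases or decreases against vehicle.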

[5] = read-out: Glutathione S-transferase M3 (GSTM3), GSTM3 (gene 2947); experiment: LTEA_HepaRG_GSTM3: Life Technologies and Expression Analysis (LTEA) Assay for Glutathione S-transferase M3 (GSTM3) using HepaRG (AID 2283501)
Procedure, shortened: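 Expression of GSTM3 is determined by qRT-PCR in human liver HepaRG cells treated 48 h with an 8-point half-log range from 100 uM in 0.5% DMSO.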

[6] = read-out: Heat shock 70 kDa protein 1 (HSPA1A), gene 3303; experiment: LTEA_HepaRG_HSPA1A: Life Technologies and Expression Analysis (LTEA) Assay for Heat shock 70 kDa protein 1 (HSPA1A) using HepaRG (AID 2283502)
Procedure, shortened: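 HSPA1A induction in human HepaRG liver cells is measured after 48 h of chemical treatment (100 uM maximum, 0.5% DMSO vehicle). Expression comes from qRT-PCR normalized to endogenous controls.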

[7] = read-out: Hypoxia-inducible factor 1-alpha (Homo sapiens) (UniProt Q16665); experiment: LTEA_HepaRG_HIF1A: Life Technologies and Expression Analysis (LTEA) Assay for Hypoxia-inducible factor 1 (HIF1A) Trancription factor using HepaRG (AID 2283503)
Procedure, shortened: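 HepaRG, 48 h exposure, 8-pt half-log series from 100 uM, 0.5% DMSO vehicle, duplicates. Readout: HIF1A transcript by qRT-PCR (Fluidigm array), housekeeping-normalised. Bidirectional curve fit vs DMSO baseline.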

[8] = read-out: 3-Hydroxy-3-Methylglutaryl-CoA Synthase 2 (HMGCS2), HMGCS2 (gene 3158); experiment: LTEA_HepaRG_HMGCS2: Life Technologies and Expression Analysis (LTEA) Assay for 3-Hydroxy-3-Methylglutaryl-CoA Synthase 2 (HMGCS2) using HepaRG (AID 2283504)
Procedure, shortened: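 This steatosis marker was read as HMGCS2 mRNA change in HepaRG cells treated 48 h with up to 100 uM chemical. Normalisation used housekeeping genes; activity in either direction was fitted relative to 0.5% DMSO vehicle.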

HGF (gene 3082) = experiment: LTEA_HepaRG_HGF: Life Technologies and Expression Analysis (LTEA) Assay for Hepatocyte Growth Facto (HGF) using HepaRG (AID 2283505)
Procedure, shortened: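 Using HepaRG monolayers kept in 0.5% DMSO, chemicals were tested in duplicate over eight half-log concentrations from 100 uM for 48 h. Endpoint: HGF mRNA change relative to DMSO, normalized to ACTB/GAPDH/POLR2A.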

[9] = read-out: Insulin Like Growth Factor 1 (IGF1), IGF1 (gene 3479); experiment: LTEA_HepaRG_IGF1: Life Technologies and Expression Analysis (LTEA) Assay for Insulin Like Growth Factor 1 (IGF1) using HepaRG (AID 2283506)
Procedure, shortened: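 Using human HepaRG liver cells, IGF1 transcript induction or suppression is measured 48 h after dosing across eight concentrations capped at 100 uM. Values derive from bidirectional concentration-response fitting with DMSO as baseline.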

[10] = read-out: Intercellular Adhesion Molecule 1 (ICAM1), ICAM1 (gene 3383); experiment: LTEA_HepaRG_ICAM1: Life Technologies and Expression Analysis (LTEA) Assay for Intercellular Adhesion Molecule 1 (ICAM1) using HepaRG (AID 2283507)
Procedure, shortened: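 Using the human liver line HepaRG, compounds are tested in duplicate over 48 h at concentrations up to 100 uM. Expression is determined by TaqMan qRT-PCR, normalized to endogenous controls, and analysed relative to 0.5% DMSO vehicle.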

[11] = read-out: Insulin-like growth factor-binding protein 1 (IGFBP1), IGFBP1 (gene 3484); experiment: LTEA_HepaRG_IGFBP1: Life Technologies and Expression Analysis (LTEA) Assay for Insulin-like growth factor-binding protein 1 (IGFBP1) using HepaRG (AID 2283508)
Procedure, shortened: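 HepaRG, 48 h, 8 conc. (max 100 uM, half-log), duplicates, 0.5% DMSO. Readout: TaqMan qRT-PCR, ACTB/GAPDH/POLR2A normalisation. Fit: bidirectional vs DMSO.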

[12] = read-out: Interleukin 6 (IL6), IL6 (gene 3569); experiment: LTEA_HepaRG_IL6: Life Technologies and Expression Analysis (LTEA) Assay for Interleukin 6 (IL6) using HepaRG (AID 2283509)
Procedure, shortened: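 Differentiated human HepaRG cells, plated 48 h then switched to serum-free induction medium, were exposed in duplicate for 48 h to eight half-log concentrations up to 100 uM in 0.5% DMSO. IL6 mRNA measured by qRT-PCR, normalized to ACTB/GAPDH/POLR2A.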

[13] = read-out: Interleukin 6 Receptor (IL6R), IL6R (gene 3570); experiment: LTEA_HepaRG_IL6R: Life Technologies and Expression Analysis (LTEA) Assay for Interleukin 6 Receptor (IL6R) using HepaRG (AID 2283510)
Procedure, shortened: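 Concentration-response in human liver HepaRG cells: eight concentrations from 100 uM downward by half-logs, 48 h exposure, 0.5% DMSO vehicle. IL6R mRNA change measured by qRT-PCR and fitted in both directions relative to vehicle.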

[14] = read-out: Potassium channel subfamily K member 1 (KCNK1), KCNK1 (gene 3775); experiment: LTEA_HepaRG_KCNK1: Life Technologies and Expression Analysis (LTEA) Assay for Potassium channel subfamily K member 1 (KCNK1) using HepaRG (AID 2283511)
Procedure, shortened: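 Differentiated human HepaRG cells in serum-free induction medium were exposed in duplicate for 48 h to 8 half-log concentrations up to 100 uM in 0.5% DMSO. KCNK1 mRNA was measured by TaqMan qRT-PCR, normalized to ACTB, GAPDH and POLR2A, and fitted bidirectionally versus DMSO.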

[15] = read-out: Keratin 19 (KRT19), KRT19 (gene 3880); experiment: LTEA_HepaRG_KRT19: Life Technologies and Expression Analysis (LTEA) Assay for Keratin 19 (KRT19) using HepaRG (AID 2283512)
Procedure, shortened: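 Readout is qRT-PCR of KRT19 mRNA, normalized to ACTB, GAPDH and POLR2A, from HepaRG cells treated 48 h with eight-point half-log dilutions topping at 100 uM. Activity in either direction is scored relative to 0.5% DMSO vehicle.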

[16] = read-out: JUN Transcription Factor, JUN (gene 3725); experiment: LTEA_HepaRG_JUN: Life Technologies and Expression Analysis (LTEA) Assay for JUN Transcription Factor using HepaRG (AID 2283513)
Procedure, shortened: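 Human HepaRG liver cells receive test chemicals in 0.5% DMSO for 48 h across an eight-point range topping at 100 uM. Expression changes in JUN are scored in both directions against the DMSO vehicle.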

[17] = read-out: Lipase C (LIPC), LIPC (gene 3990); experiment: LTEA_HepaRG_LIPC: Life Technologies and Expression Analysis (LTEA) Assay for Lipase C (LIPC) using HepaRG (AID 2283514)
Procedure, shortened: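 Differentiated human HepaRG cells in serum-free induction medium were exposed in duplicate for 48 h to eight concentrations (top 100 uM, half-log steps, 0.5% DMSO). LIPC mRNA was quantified by TaqMan qRT-PCR, normalized to ACTB, GAPDH and POLR2A, with bidirectional fitting versus DMSO.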

[18] = read-out: Lipoprotein lipase (LPL), LPL (gene 4023); experiment: LTEA_HepaRG_LPL: Life Technologies and Expression Analysis (LTEA) Assay for Lipoprotein lipase (LPL) using HepaRG (AID 2283515)
Procedure, shortened: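 Differentiated human HepaRG cells in serum-free induction medium were exposed in duplicate for 48 h to eight half-log concentrations (top 100 uM) in 0.5% DMSO. LPL mRNA was quantified by TaqMan qRT-PCR, normalized to ACTB, GAPDH and POLR2A.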

[19] = read-out: MicroRNA 122 (MIR122), gene 406906; experiment: LTEA_HepaRG_MIR122: Life Technologies and Expression Analysis (LTEA) Assay for MicroRNA 122 (MIR122) using HepaRG (AID 2283516); note: the transcript read is the microRNA miR-122
Procedure, shortened: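 HepaRG, 48 h exposure, 8-pt half-log from 100 uM, 0.5% DMSO; TaqMan qRT-PCR; bidirectional fit vs DMSO.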

Measured: AC50

Sequence of Hypoxia-inducible factor 1-alpha (Homo sapiens) (Q16665 whole entry, looked up): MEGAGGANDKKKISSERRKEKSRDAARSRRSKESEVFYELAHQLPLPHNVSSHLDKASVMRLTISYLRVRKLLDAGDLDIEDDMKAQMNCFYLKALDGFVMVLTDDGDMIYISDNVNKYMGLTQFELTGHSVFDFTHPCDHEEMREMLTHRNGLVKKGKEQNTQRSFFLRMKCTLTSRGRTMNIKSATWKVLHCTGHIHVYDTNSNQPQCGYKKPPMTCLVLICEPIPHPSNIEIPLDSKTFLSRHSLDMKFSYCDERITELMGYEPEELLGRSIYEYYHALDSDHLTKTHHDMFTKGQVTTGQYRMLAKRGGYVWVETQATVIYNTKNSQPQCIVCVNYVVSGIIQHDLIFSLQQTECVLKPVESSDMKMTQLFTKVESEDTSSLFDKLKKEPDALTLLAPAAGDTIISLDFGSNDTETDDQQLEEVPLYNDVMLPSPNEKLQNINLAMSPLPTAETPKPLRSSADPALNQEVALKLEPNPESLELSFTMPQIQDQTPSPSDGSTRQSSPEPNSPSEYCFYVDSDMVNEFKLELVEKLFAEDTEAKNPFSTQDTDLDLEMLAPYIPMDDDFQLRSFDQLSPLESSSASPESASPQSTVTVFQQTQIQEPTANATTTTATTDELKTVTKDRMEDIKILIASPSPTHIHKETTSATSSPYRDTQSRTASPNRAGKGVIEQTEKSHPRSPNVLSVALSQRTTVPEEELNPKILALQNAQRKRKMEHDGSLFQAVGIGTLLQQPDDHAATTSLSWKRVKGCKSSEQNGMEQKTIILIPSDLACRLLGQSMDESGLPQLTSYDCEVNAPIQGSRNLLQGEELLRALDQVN

Cc1ccc(Cl)cc1
inactive: all assays above

CCCCc1ccc2c(n1)[C@@H](c1ccc(OC)cc1C[C@H](C)C(=O)O)[C@H](C(=O)O)[C@H]2c1ccc2c(c1)OCO2
not listed: [1]
inactive: all other assays above

O=[N+]([O-])C(CO)(CO)CO
not listed: [3] | HGF (gene 3082) | [19]
inactive: all other assays above

CNC(=O)[C@H]1O[C@@H](n2cnc3c(NCc4cc(Cl)ccc4OCc4cc(C)no4)ncnc32)[C@H](O)[C@@H]1N
not listed: [1]
inactive: all other assays above

CCCCN(CCCC)CCCC
not listed: [1] | [19]
inactive: all other assays above

COc1ccc2c(c1)c(CC(=O)O)c(C)n2C(=O)c1ccc(Cl)cc1
not listed: [1] | [19]
inactive: all other assays above

CN1CCN(Cc2cc(-c3ccc4[nH]c(=O)oc4c3)co2)[C@@H](c2ccc(F)cc2)C1
active: [3] 71.9 µM | [12] 50 µM | [15] 23.9 µM
not listed: [1] | [19]
inactive: all other assays above

Reference: PubChem BioAssay (EPA / NIEHS)
